From PubChem BioAssay AID1619 (SRMLSC, 2009)
Hit rate of the full screen: of about 220,000 compounds, about 830 (0.38%) were called active.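 Rule for the calls: active = compound inhibiting the enzyme by more than half at any dose during confirmatory dose-response retesting; inconclusive = strong single-dose inhibitors picked by rank but not retested; inactive = the rest.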 These entries were drawn from the full list. Results with a measured potency or affinity are listed apart.

Target: Leucine aminopeptidase (Plasmodium falciparum (isolate 3D7)) (UniProt Q8IL11)
Assay: P. falciparum M17LAP inhibitors, primary screen, biochemical, fluorogenic H-Leu-NHMec substrate, 1536-well (AID 1619);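 note: plate controls were full reaction with DMSO carrier for no effect and no enzyme background for full effect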
Details: recombinant M17LAP, H-Leu-NHMec fluorogenic kinetic assay; at 30 µM; active compounds read high

Sequence of Leucine aminopeptidase (Plasmodium falciparum (isolate 3D7)) (Q8IL11 whole entry, looked up): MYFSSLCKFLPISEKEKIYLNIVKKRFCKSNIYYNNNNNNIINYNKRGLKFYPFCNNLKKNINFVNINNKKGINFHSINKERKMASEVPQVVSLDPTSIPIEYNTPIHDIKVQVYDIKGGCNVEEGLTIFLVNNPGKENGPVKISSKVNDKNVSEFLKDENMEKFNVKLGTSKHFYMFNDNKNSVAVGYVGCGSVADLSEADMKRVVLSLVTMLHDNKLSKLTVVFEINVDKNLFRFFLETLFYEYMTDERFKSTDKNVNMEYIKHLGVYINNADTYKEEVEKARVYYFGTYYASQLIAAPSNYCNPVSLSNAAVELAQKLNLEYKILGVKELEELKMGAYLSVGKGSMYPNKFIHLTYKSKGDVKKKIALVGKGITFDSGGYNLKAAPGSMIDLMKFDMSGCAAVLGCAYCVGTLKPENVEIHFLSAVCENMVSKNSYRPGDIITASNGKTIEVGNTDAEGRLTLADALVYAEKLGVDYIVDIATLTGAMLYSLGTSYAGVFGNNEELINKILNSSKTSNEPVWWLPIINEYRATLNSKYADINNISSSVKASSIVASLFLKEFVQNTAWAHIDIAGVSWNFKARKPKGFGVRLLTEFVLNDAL

inhibition, inactive:
Cc1c(NC(C)c2ccccc2O)c(=O)n(-c2ccccc2)n1C (centres undefined) 3.02%
C/C(=C\C(=O)c1ccc(Br)cc1)Nc1ccc(Cl)cc1 -7.69%
CCc1nnc(NS(=O)(=O)c2ccc(N=Cc3c(C)[nH]n(-c4ccc(Cl)cc4)c3=O)cc2)s1 45.4%
COc1nccnc1NS(=O)(=O)c1ccc(N=Cc2c(C)[nH]n(-c3ccc(Cl)cc3)c2=O)cc1 38.5%
CCc1nnc(NS(=O)(=O)c2ccc(N3C(=O)c4ccc(C(=O)O)cc4C3=O)cc2)s1 3.4%
CCc1nnc(NS(=O)(=O)c2ccc(NS(=O)(=O)c3ccc(NC(C)=O)cc3)cc2)s1 35.4%
COc1ccc(C(=O)Nc2ccc(S(=O)(=O)Nc3nccnc3OC)cc2)cc1OC 16.3%
Cc1cc(C)nc(NS(=O)(=O)c2ccc(N=Cc3c(C)[nH]n(-c4ccccc4)c3=O)cc2)n1 6.98%
Cc1ccc(-n2[nH]c(C)c(C=Nc3ccc(S(=O)(=O)Nc4nccs4)cc3)c2=O)cc1C -8.94%
Cc1[nH]n(-c2ccccc2)c(=O)c1C=Nc1ccc(S(=O)(=O)Nc2nccs2)cc1 3.82%
O=C(CN1CCOCC1)Nc1ccccc1-c1ccccc1 -4.42%
CCOc1ccccc1N1CCN(C(=O)c2c(C)noc2C)CC1 -5.81%
CCC1CCCN1Cn1cnc2c([nH]c3ccc(C)cc32)c1=O (centres undefined) 0.76%
CCCc1nnc(NC(=O)CCC(=O)NCc2ccc(OC)cc2)s1 13.8%
CCCCOc1ccccc1Cn1c(=O)oc2ccc(C)cc21 -14.1%
O=C(CSc1ncccn1)n1c2c(c3ccccc31)CCCC2 0.07%
Cc1nc2ccccc2c2c1C(=O)N(C1CCCCCCC1)C2=O -2.77%
CN1C(=O)CSc2ccc(NC(=O)N3CCN(c4ccccc4)CC3)cc21 -3.56%
CC1CN(C(=O)c2ccc(N3CCCCC3)c([N+](=O)[O-])c2)CC(C)O1 (centres undefined) 8.04%
Cc1noc(NS(=O)(=O)c2ccc(NC(=O)c3cnc4n(c3=O)CCS4)cc2)c1C 36%
CCOc1cc(/C=N/NC(=S)Nc2ccccc2C(F)(F)F)ccc1OCC(=O)N1CCOCC1 0.32%
Cc1cc(-c2nc(-c3ccc(C(C)(C)C)cc3)no2)no1 2.57%
COCCCNC(=O)c1ccc(C2SCC(=O)N2Cc2ccco2)cc1 (centres undefined) 9.82%
COc1cc(SC)ccc1C(=O)NCc1ccc(C)cc1 -9.45%
CCc1nnc(NS(=O)(=O)c2ccc(N=CC3=C(O)CC(C)(C)CC3=O)cc2)s1 37.1%
CCc1nnc(NS(=O)(=O)c2ccc(N3C(=O)c4ccccc4C3=O)cc2)s1 19.2%
COc1cccc(/C=C2/NC(=O)NC2=O)c1OCC(=O)Nc1ccccc1 1.46%
Cc1ccnc2nc(C(=O)OCCOc3ccc(F)cc3)nn12 -4.95%
Cc1ccc(OCC(=O)Nc2cccc(O)c2)cc1C 17.6%
Cc1ccc(OCC(=O)Nc2cc(C(=O)O)cc(C(=O)O)c2)cc1C -17.5%
Cc1cc(C)c(C#N)c(SCCS(=O)(=O)Cc2ccccc2)n1 -2.33%
N#Cc1cc2c(nc1SCC(O)CS(=O)(=O)Cc1ccccc1)CCCC2 (centres undefined) 22.9%
COC(=O)N/N=C/c1cccc(OCCSc2ccc(Cl)cc2)c1 11.2%
C/C(=N\NC(=O)COc1ccccc1)c1ccc(O)cc1 16.8%
C/C(=N\NC(=O)Cc1cccn1C)c1ccc2ccccc2c1 32.5%
COc1cc(/C(C)=N/NC(=O)CSc2nc3ccccc3[nH]2)ccc1O 8.45%
C/C(=N\NC(=O)Cc1ccc(F)cc1)c1ccc(O)cc1 6.85%
C/C(=N\NC(=O)Cc1c[nH]c2ccccc12)c1ccc2ccccc2c1 -0.21%
COc1cc(/C(C)=N/NC(=O)CSc2nnc(C)s2)ccc1O -1.63%
CN(C)c1ccc(NC(=S)N2CCN(c3ncc(C(F)(F)F)cc3Cl)CC2)cc1 -0.82%
COc1ccccc1N1CCN(CC(=O)Nc2ccc(-n3cnnn3)cc2)CC1 -1.4%
O=c1cc(N2CCOCC2)[nH]c(=O)n1C1CCCCC1 8.33%
CC(C)c1nc(-c2c(N)n(C)c(=O)n(C)c2=O)sc1C(=O)C(C)(C)C -3.01%
O=C(c1cc(-c2ccc3c(c2)OCO3)on1)N1CCOCC1 -10.2%
Cc1ccc(NC(=O)Nc2ccc(F)cc2)nc1 3.7%
CCC(=O)N1CCN(c2ccc(NC(=O)c3ccc([N+](=O)[O-])o3)cc2Cl)CC1 3.55%
CCOC(=O)N1CCN(C(=O)Nc2cccc3ccccc23)CC1 23.7%
Fc1cccc(CSc2ccc3nnc(-c4cccnc4)n3n2)c1 21.3%
COc1ccccc1NC(=S)NC(=O)c1ccc(-c2ccc(Cl)cc2)o1 4.34%
O=C(NC(=S)Nc1ccccc1O)c1ccc(-c2ccc(Cl)cc2)o1 1.04%
Cc1ccc(OCC(=O)Nc2ccc(N(C)C)cc2)cc1 -2.19%
COc1ccc(-n2c(C(C)n3nc(C)c([N+](=O)[O-])c3C)n[nH]c2=S)cc1 (centres undefined) 31.2%
Cc1cccc(-c2n[nH]c(=S)n2-c2ccccc2)c1[N+](=O)[O-] 0.12%
Cc1ccc(NC(=S)NC(C)(C)C)c([N+](=O)[O-])c1 -4.98%
O=C(O)[C@H]1CCCC[C@H]1C(=O)NCCc1ccccc1 36.3%
COc1ccc(CNC(=O)C2CCNCC2)cc1 -2.52%
O=C(O)C1CCCCC1C(=O)NCCc1ccccc1 (centres undefined) 32.3%
CC1=C(C)CC(C(=O)NCc2ccc3c(c2)OCO3)C(C(=O)O)C1 (centres undefined) 45.8%
CCC(c1nnnn1Cc1cccs1)N1CCN(C(=O)c2ccco2)CC1 (centres undefined) 16.8%
